# GC-A act: GC-A (human) enzyme activation; 370,000 compounds, 0.14% hits; HEK293 GC-A cells, cGMP TR-FRET, EC30 ANP; 0% at EC30 ANP, 100% saturating ANP; P16066; activation, % at 10 µM; in the data active = activation above about 40%
# GC-B act: GC-B (human) receptor activation; HEK293-GC-B cells, CNP EC30, cGMP TR-FRET; 0% at EC30 CNP, 100% saturating CNP; P20594; 370,000 compounds, 0.11% hits; AID 1920062; activation, % at 10 µM;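 active = activation at 10 µM reaching about 35% in either raw or pattern-adjusted values, limit read from the data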
# ADAM17 inh: inhibitors of human ADAM17. P78536. recombinant ADAM17, EDANS/DABCYL FRET peptide cleavage. inhibition, % at 6.95 µM. AID 720648. 370,000 compounds, 0.83% hits;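 active = inhibition above the mean of compounds lying between control limits plus 3 SD, set per campaign, cut at about 8.5% in these data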;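 note: 0% = DMSO-only wells as the low control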
# FAS TE block: blocks the thioesterase domain of human fatty acid synthase. recombinant FAS-TE, OMFH fluorogenic substrate, fluorescence endpoint. 360,000 compounds, 0.67% hits. inhibition, % at 15 µM;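 active = compounds whose normalised, plate-corrected inhibition of enzyme fluorescence in the single-dose primary screen is 50% or more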;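 note: 0% = DMSO with enzyme and 100% = substrate without enzyme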
# ADAM10 inh: ADAM10 inhibition, QFRET primary screen; inhibition, % at 7 µM; O14672; AID 720582; recombinant ADAM10, EDANS/DABCYL FRET peptide cleavage, 3 h; 370,000 compounds, 0.62% hits;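 active = inhibition above a per-campaign cutoff equal to the mean of compounds falling between control-based bounds plus 3 SD, cut at about 20% in these data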;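 note: 0% = DMSO wells while the 100% control is not disclosed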
# FAS-TE conf: confirmation of human fatty acid synthase thioesterase inhibitors; AID 624325; shares compounds with FAS TE block; inhibition, % at 15 µM; 2,300 compounds, 45% hits; recombinant FAS-TE, OMFH fluorogenic substrate, fluorescence;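 active = compounds inhibiting the enzyme by at least 50% at 15 µM in any one of the replicates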;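 note: 0% = enzyme with DMSO only and 100% = wells lacking enzyme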
# * hit, by the source's call; . = no result shown. This is a sample that favours compounds with a hit; in the whole collection about 2% have one here.
SMILES,GC-A act,GC-B act,ADAM17 inh,FAS TE block,ADAM10 inh,FAS-TE conf
CC(=O)c1cn(CC(=O)NCc2ccc3c(c2)OCO3)c2ccccc12,-3,1,-3,16,-7,.
O=C1c2cccc3cccc(c23)C(=O)N1OS(=O)(=O)c1ccc(Cl)cc1,-3,-4,-3,52*,-15,14
CC[C@H](CCCc1ccc(F)cc1)CN(Cc1ccc(OC)cc1)S(=O)(=O)c1ccc(C)cc1,-1,3,-1,.,-2,.
CCOC1=C2CN(S(=O)(=O)c3ccc(C)cc3)[C@H](c3cccc(Cl)c3)C[C@H]2[C@H]2C(=O)N(c3ccccc3)C(=O)[C@H]2C1,1,-2,-1,81*,3,19
CCOc1ccc(NCc2nc3ccccc3n2CCOc2ccccc2)cc1,1,-4,7,10,30*,.
O=c1[nH]c(CN2CCN(S(=O)(=O)c3cccs3)CC2)nc2c(Br)cc(Br)cc12,-5,-4,0,55*,6,38*
Cc1cc2c(=O)oc(-c3ccc(F)cc3)nc2s1,-5,-6,-8,32,-9,.
CCC[C@H]1[C@@H](NC(=O)c2cccc(C)c2)CC[C@@]23CCCN2C(=O)CCC[C@@H]13,-12,-13,0,.,-4,.
COc1ccc(C(=O)OCC(=O)NCCCc2ccccc2)cc1[N+](=O)[O-],-2,0,-5,79*,3,79*
COc1ccc([C@H]2/C=C\CN(S(=O)(=O)c3cccc4cccnc34)[C@@H](C)C(=O)N2Cc2ccc(F)cc2)cc1,-5,-8,7,78*,14,6
Cn1c(SCC(=O)Nc2ccc(S(=O)(=O)Nc3nccs3)cc2)nc2sc3c(c2c1=O)CCCC3,-1,-1,2,.,11,.
Cn1c(/C=C/N(Cc2ccccc2)c2ccccc2)c([N+](=O)[O-])c(=O)n(C)c1=O,-4,2,2,57*,3,47*
Cc1ccc(S(=O)(=O)N2CCN(C(=O)c3ccc(N4CCC(C)CC4)c([N+](=O)[O-])c3)CC2)cc1,-5,1,1,54*,8,14
COC[C@H]1CCCN1c1cccc2c1S(=O)(=O)N1CC[C@H](C1)O2,1,4,0,.,0,.
CCc1ccc(S(=O)(=O)ON2C(=O)c3ccccc3C2=O)cc1,36,20,-26,81*,-85,72*
O=C(Nc1ccc(Cn2cccn2)cc1)c1ccc(COc2ccc(Br)cc2)cc1,1,6,1,-9,10,.
CC(=O)CC[C@H]1CC[C@]2(CCCN(C(=O)c3ccno3)C2)O1,1,1,-1,.,-2,.
COC(=O)[C@]12C[C@H](CC(=O)NCc3ccc(C)o3)C(=O)N(CCC3=CCCCC3)C1=C[C@H](C1CCCC1)O[C@@H]2C,-3,-5,-5,.,-3,.
CCCCOCCCNC(=O)C[C@H]1C[C@@]2(C(=O)OC)C(=C[C@H](C(C)C)O[C@@H]2C2CC2)N(CCC2=CCCCC2)C1=O,-4,-4,1,.,1,.
Cc1cccc(Oc2ccc(S(=O)(=O)N3CCCCC3)cc2NC(=O)C2=COCCO2)c1,-3,1,0,65*,5,6
Cc1cc(Cl)ccc1OCC(=O)N1CC(C)CC(C)C1 (centres undefined),2,-2,-1,10,-5,.
COc1ccc(C(O)c2nc(-c3ccccc3)cs2)cc1 (centres undefined),2,2,2,5,0,.
O=C1CSc2ccc(C(=O)N3CCCC(C(=O)N4CCCCC4)C3)cc2N1 (centres undefined),1,10,-2,.,-6,.
Cc1ccc(S(=O)(=O)N2C[C@H]3C(=O)C[C@@H]4C(=O)N(c5ccccc5)C(=O)[C@@H]4[C@@H]3C[C@@H]2c2ccccc2)cc1,-1,-3,-1,75*,11,39
O=C(/C=C/c1cccc([N+](=O)[O-])c1)NCCc1ccc(F)cc1,0,-1,-1,52*,9,51*
SMILES,GC-A act,GC-B act,ADAM17 inh,FAS TE block,ADAM10 inh,FAS-TE conf
O=C(NC1CCCCC1)N(c1ccccc1)c1nnc(-c2cccc([N+](=O)[O-])c2)s1,-2,9,-5,70*,-10,63*
COc1ccc(CN2CC(=O)N3[C@H]4c5ccccc5OC[C@@H]4[C@H](c4ccccc4)[C@]3(C)C2=O)cc1,-5,-5,3,47,18,.
CCN(CC)C(=O)c1[nH]cnc1C(=O)N[C@@H](CCCCNC(=O)OC(C)(C)C)C(=O)OC(C)(C)C,1,0,-4,-9,-3,.
COc1ccc(C2=CCN(C)C(=O)N2c2ccc([N+](=O)[O-])cc2)cc1,-1,-1,-2,.,4,.
Cc1cccc(NC(=S)/N=C(\N)Nc2nc(C)c3ccccc3n2)c1,-2,-1,-4,59*,-9,20
CCOC1=C2CN(S(=O)(=O)c3ccc(C)cc3)[C@H](c3cccc4ccccc34)C[C@H]2C(C#N)(C#N)C(C#N)(C#N)C1,.,.,.,63*,.,30
CC(=O)c1cccc(-c2ccnc3c2CC(C(=O)Nc2ccc(F)c(Cl)c2)O3)c1 (centres undefined),2,12,4,60*,3,58*
O=C(Nc1ccccc1C(F)(F)F)OCCCN1CCC2(CCC(c3ccccc3)CC2)C1=O (centres undefined),-1,2,3,.,12,.
CCN(Cc1cn(Cc2ccccc2)nn1)S(=O)(=O)c1ccc(N2CCCC2)cc1Br,0,1,3,.,4,.
COc1ccc(S(=O)(=O)N(C)C)cc1NC(=O)[C@H](Cc1ccccc1)N1C(=O)c2ccccc2C1=O,-3,7,3,65*,13,38
CCCCCN1CCCCC(NC(=O)c2c(F)cccc2F)C1=O (centres undefined),0,4,-2,.,4,.
